Values joined by “and” are separate entries in the source; they are usually repeats but may differ in a detail not shown here. Equal values may be shown once. A number with no mark means an inactive call. Records with an inconclusive call do not appear. A call without a number means that no potency is given here. Active and inactive are the calls of the source. Unless noted, the call rests on the fitted dose curve; in most records, active means well fitted curve in either direction with a large enough effect (not every such curve was filed as active); inconclusive means small, poorly fitted or top-dose-only effect, or another doubt; inactive means flat fitted curve, though single readings scatter.
Tests used:
[1] = AP1 Signaling Pathway (AID 357);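 further: ME-180 reporter cells stimulated with EGF at its EC50 level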
Method in brief: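 Cells are seeded overnight, exposed to compound titrations and an EC50 level of EGF for 5 hours at 37 °C, then loaded with CCF4 dye for 2.5 hours. Beta-lactamase activity under the AP-1 element is read as a blue/green ratio.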

[2] = biological target: Cytochrome P450 1A2 (Homo sapiens) (UniProt P05177); test: p450-cyp1a2 (AID 410; calls by dose curve; further: potency means the concentration at half of the fitted maximal effect)
Method in brief: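 Human CYP1A2 (20nM) demethylated Luciferin-ME at its Km (100uM) in 100mM KPO4. After 10 min compound preincubation, NADPH regeneration ran the reaction 60 min at room temperature. Luciferin was read by luminescence, normalized to 57 uM furafylline.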

[3] = NFAT Signaling Pathway (AID 444); conditions: Jurkat NFAT-bla M1, carbachol, beta-lactamase ratio, 5 h;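 further: carbachol stimulus at about its EC50 of 1 µM final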
Method in brief: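 Read-out: CCF4 FRET ratio (460 nm/530 nm) after 1 h RT dye loading, used for %activity and AC50 from titration series. Cells: Jurkat NFAT-β-lactamase/M1 line, treated with compound plus 1 uM carbachol for 5 h, 37 °C.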

[4] = Stat Signaling Pathway (AID 446);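 further: ME-180 cervical cancer cells given 40 pM IL-6 alongside compound; SIE-controlled beta-lactamase reporter measured as 460/530 nm FRET emission ratio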
Method in brief: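 ME-180 SIE-bla cells; overnight plating; cpd + IL-6 40 pM, 5 h, 37 C; LiveBLAzer 2.5 h RT; 460/530 nm emission ratio. Normalized to 300 pM IL-6 and 125 nM JAK inhibitor controls.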

[5] = biological target: Glucocorticoid receptor (Homo sapiens) (UniProt P04150); test: GR-GFP Redistribution (AID 450;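 active means compounds whose dose series gives a full or clear partial fitted curve of increased nuclear translocation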; further: potency means the concentration at half of the fitted maximal effect); conditions: U2OS GR-GFP nuclear translocation, laser cytometry, 2 h
[6] = biological target: Glucocorticoid receptor (Homo sapiens) (UniProt P04150); test: GR-EFC Redistribution (AID 451; calls by dose curve; further: potency means the concentration at half of the fitted maximal effect); conditions: CHO-K1 GR-EFC translocation, beta-gal luminescence, 2 h
Method in brief: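 Translocation of GR-ED fusion to nuclear EA restores b-gal, read by luminescence after 1 h room-temperature detection. Engineered CHO-K1 biosensor cells, 1,000/well, exposed 2 h at 37 C to titrations up to 46 uM final.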

[7] = biological target: Mitogen-activated protein kinase 10 (Mus musculus) (UniProt Q61831); test: JNK3 AlphaScreen Assay (AID 530);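 further: kinase came from lysate of stimulated human HepG2 cells; signal reports phosphorylation of biotinylated GST-cJun 1-79 at Ser73 with 10 µM ATP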
Method in brief: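 Room-temperature AlphaScreen kinase assay; pre-activated HepG2 lysate as JNK3 source, biotin-GST-cJun(1-79) substrate, 10 uM ATP, compound 15 min preincubation.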

[8] = biological target: Lysosomal acid glucosylceramidase (Homo sapiens) (UniProt P04062); test: Glucocerebrosidase-p2 (AID 348; in the data active means potency below about 10 µM; further: potency means the concentration at half of the fitted maximal effect); conditions: purified GBA, blue fluorogenic substrate, 40 min
Method in brief: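 Compounds titrated from 0.6 nM upwards against 0.2 nM enzyme in pH 5.9 citric acid/KH2PO4, taurocholate, tween-20; blue fluorogenic substrate 80 uM, 40 min room temperature, stopped and read Ex 365/Em 440 for AC50.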

[9] = Cell Viability - BJ (AID 421; calls by dose curve;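 further: potency means the concentration at half of the fitted maximal effect; cells exposed to compound for 40 hours at 37 °C before readout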); conditions: BJ fibroblast viability, qHTS
Method in brief: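 Luminescent ATP signal (CellTiter-Glo, 20 min at room temperature) served as the read-out of viable BJ cells after 40 hours of compound treatment. Responses were scaled between DMSO and 100 uM tamoxifen, and AC50 values were obtained by Hill modeling.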

[10] = Cell Viability - Jurkat (AID 426;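 active means dose-dependent loss of cell ATP signal giving a full or clear fitted curve, ranked by lower potency value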; further: potency means the concentration at half of the fitted maximal effect); conditions: qHTS
Method in brief: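 Jurkat (clone E6-1, human T-cell leukemia) cells, 5000/well in complete medium, were exposed to compound for 40 hr at 37 °C. Viability was read as intracellular ATP by CellTiter-Glo luminescence; AC50 came from Hill fits of concentration-response data.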

[11] = Cell Viability - Hek293 (AID 427;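 active means compounds whose dose-response curve shows a full or clear partial loss of cell viability, called from curve shape rather than a numeric limit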;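 further: potency means the concentration at half of the fitted maximal effect; cells exposed to compound for 40 hours at 37 °C before reading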); conditions: qHTS
Method in brief: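 Luminescent ATP read-out (CellTiter-Glo, 20 min RT) after 40 hr compound exposure at 37 °C in complete medium. Signal normalized to DMSO (basal) and 100 uM tamoxifen (100% inhibition); concentration-response fitted with the standard Hill equation to give AC50.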

[12] = Cell Viability - HepG2 (AID 433; calls by dose curve;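 further: potency means the concentration at half of the fitted maximal effect; potency for ATP loss meaning cytotoxicity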); conditions: qHTS
Method in brief: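 ATP luminescence (CellTiter-Glo) after 40 h compound exposure, 37 °C, HepG2, 1500 cells/well, complete medium. Normalized: DMSO = basal, 100 uM tamoxifen = 100% inhibition. AC50 via standard Hill equation.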

[13] = Cell Viability - MRC5 (AID 434; calls by dose curve;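 further: potency means the concentration at half of the fitted maximal effect; potency reflects cytotoxicity seen as loss of intracellular ATP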); conditions: MRC5 lung fibroblast viability, qHTS
Method in brief: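 qHTS cytotoxicity in human lung fibroblast MRC5 cells; 40 hr treatment, 37 °C; cellular ATP by luciferase luminescence; DMSO = 0%, 100 uM tamoxifen = 100% inhibition; Hill-fit AC50.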

[14] = Cell Viability - SK-N-SH (AID 435; calls by dose curve; further: potency means the concentration at half of the fitted maximal effect); conditions: SK-N-SH neuroblastoma cell viability qHTS
Method in brief: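 CellTiter-Glo ATP luminescence, 20 min RT read; cells pre-plated 5 hr, compound 40 hr at 37 °C, 1500 cells/well, complete medium. Normalized DMSO = 0, 100 uM tamoxifen = 100% inhibition; Hill-fit AC50.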

[15] = Cell Viability - N2a (AID 540; active means well fitted curve in the direction sought with a large enough effect; an effect the other way counts as inactive or inconclusive; further: nearly all actives have a fitted effect of over 45% in size)
Method in brief: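 Mouse neuroblastoma N2a cells (1500/well) were preincubated 5 hr at 37 °C, then exposed to compounds for 40 hr at 37 °C in complete medium. Viability was read as intracellular ATP by CellTiter-Glo luminescence; AC50 from Hill fits.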

[16] = Cell Viability - NIH 3T3 (AID 541; active means well fitted curve in the direction sought with a large enough effect; an effect the other way counts as inactive or inconclusive; further: nearly all actives have a fitted effect of over 25% in size)
Method in brief: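 NIH 3T3 mouse embryo fibroblasts (1000 cells/well) were plated in complete medium and treated with compound for 40 hr at 37 °C. Viability was read as intracellular ATP by CellTiter-Glo luminescence; AC50 values came from Hill-equation fits of concentration-response data.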

[17] = Cell Viability - HUV-EC-C (AID 542; active means well fitted curve in the direction sought with a large enough effect; an effect the other way counts as inactive or inconclusive; further: nearly all actives have a fitted effect of over 35% in size)
Method in brief: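 HUV-EC-C normal human vascular endothelial cells, 1000 cells/well, pre-incubated 5 hr at 37 °C, then exposed to compounds for 40 hr at 37 °C in complete medium. Viability measured as intracellular ATP by CellTiter-Glo luminescence; AC50 from Hill fits.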

[18] = Cell Viability - H-4-II-E (AID 543; active means well fitted curve in the direction sought with a large enough effect; an effect the other way counts as inactive or inconclusive; further: nearly all actives have a fitted effect of over 35% in size)
Method in brief: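 Rat hepatoma H-4-II-E cells (1500/well) were plated, incubated 5 hr at 37 °C, then exposed to compounds for 40 hr at 37 °C. Cellular ATP was read by CellTiter-Glo luminescence; AC50 came from Hill-equation fits of concentration-response data.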

[19] = Cell Viability - SH-SY5Y (AID 544; active means well fitted curve in the direction sought with a large enough effect; an effect the other way counts as inactive or inconclusive; further: nearly all actives have a fitted effect of over 55% in size); conditions: SH-SY5Y neuroblastoma cell viability; at 92.2 µM (top of the series)
Method in brief: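 Human neuroblastoma SH-SY5Y cells (1500/well) in complete medium were exposed to compounds for 40 hr at 37 °C; intracellular ATP was then quantified by CellTiter-Glo luminescence after 20 min at room temperature. AC50 came from Hill-equation concentration-response fits.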

[20] = Cell Viability - Renal Proximal Tubule (AID 545; active means well fitted curve in the direction sought with a large enough effect; an effect the other way counts as inactive or inconclusive; further: nearly all actives have a fitted effect of over 40% in size)
Method in brief: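 Rat kidney proximal tubule cells, freshly isolated; 1000 cells/well, 5 hr settle, compound 40 hr 37 °C. CellTiter-Glo 20 min RT, luminescence read. AC50 by standard Hill fit.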

[21] = at 17.2 µM (top of the series) unless noted

Cytochrome P450 1A2 (Homo sapiens), sequence (P05177 whole entry, looked up): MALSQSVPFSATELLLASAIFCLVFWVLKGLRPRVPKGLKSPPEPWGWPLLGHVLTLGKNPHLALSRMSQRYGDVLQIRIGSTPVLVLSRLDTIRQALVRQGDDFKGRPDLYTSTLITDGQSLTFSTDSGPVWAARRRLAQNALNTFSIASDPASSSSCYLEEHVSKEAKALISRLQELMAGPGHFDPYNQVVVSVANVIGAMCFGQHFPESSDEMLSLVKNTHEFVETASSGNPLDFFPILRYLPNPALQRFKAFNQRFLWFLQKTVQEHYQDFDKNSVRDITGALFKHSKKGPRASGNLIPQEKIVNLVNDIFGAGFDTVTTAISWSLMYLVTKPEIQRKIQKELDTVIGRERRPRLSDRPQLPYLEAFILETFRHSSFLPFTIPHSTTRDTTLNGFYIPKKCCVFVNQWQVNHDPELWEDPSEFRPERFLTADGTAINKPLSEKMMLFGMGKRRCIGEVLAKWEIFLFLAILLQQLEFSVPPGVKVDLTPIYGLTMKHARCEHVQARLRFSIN
Glucocorticoid receptor (Homo sapiens), sequence (P04150 whole entry, looked up, the tested form may be a part): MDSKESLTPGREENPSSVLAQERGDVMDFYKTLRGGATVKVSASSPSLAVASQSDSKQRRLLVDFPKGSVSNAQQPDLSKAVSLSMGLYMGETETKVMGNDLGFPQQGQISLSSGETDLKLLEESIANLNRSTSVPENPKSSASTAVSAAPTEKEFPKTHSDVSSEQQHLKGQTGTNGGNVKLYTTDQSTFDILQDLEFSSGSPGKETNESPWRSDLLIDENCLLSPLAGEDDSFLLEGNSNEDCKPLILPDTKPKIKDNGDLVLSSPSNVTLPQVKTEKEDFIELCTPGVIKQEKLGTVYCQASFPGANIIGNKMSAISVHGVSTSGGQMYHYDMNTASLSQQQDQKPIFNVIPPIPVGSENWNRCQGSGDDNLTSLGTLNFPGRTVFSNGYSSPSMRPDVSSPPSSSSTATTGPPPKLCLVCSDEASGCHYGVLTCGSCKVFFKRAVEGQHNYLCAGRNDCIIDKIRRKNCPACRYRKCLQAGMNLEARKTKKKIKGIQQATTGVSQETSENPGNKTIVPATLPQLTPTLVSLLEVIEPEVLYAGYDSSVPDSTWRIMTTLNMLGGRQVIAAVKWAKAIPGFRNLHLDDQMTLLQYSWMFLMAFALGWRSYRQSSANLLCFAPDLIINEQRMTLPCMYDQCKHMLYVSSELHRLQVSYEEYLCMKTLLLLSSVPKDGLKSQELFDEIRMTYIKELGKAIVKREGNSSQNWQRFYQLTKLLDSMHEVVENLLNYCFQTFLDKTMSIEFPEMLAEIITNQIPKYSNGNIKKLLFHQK
Lysosomal acid glucosylceramidase (Homo sapiens), sequence (P04062 whole entry, looked up): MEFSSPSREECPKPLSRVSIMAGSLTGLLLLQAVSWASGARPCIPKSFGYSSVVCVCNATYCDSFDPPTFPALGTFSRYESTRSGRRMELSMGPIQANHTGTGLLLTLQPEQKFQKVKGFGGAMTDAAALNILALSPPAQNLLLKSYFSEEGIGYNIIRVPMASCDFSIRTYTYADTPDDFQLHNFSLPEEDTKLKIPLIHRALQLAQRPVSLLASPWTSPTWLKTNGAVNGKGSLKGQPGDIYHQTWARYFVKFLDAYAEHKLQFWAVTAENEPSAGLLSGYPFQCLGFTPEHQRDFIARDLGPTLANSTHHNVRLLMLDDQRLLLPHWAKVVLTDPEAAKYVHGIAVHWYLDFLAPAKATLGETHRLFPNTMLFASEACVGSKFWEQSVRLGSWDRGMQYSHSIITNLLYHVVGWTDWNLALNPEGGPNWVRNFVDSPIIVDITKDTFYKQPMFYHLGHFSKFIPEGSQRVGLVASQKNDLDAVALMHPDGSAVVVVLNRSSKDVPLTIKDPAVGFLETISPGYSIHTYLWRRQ

With `C[C@@H]1CCC[C@H](C)N1` the outcome [1] was “inactive”, the Potency [2] was “inactive” and the activity change, negative = inhibition [3, 21] was -5.56%. The outcome [4] was “inactive”, the Potency [5] was greater than 20.6 µM and the Potency [6] was greater than 20.6 µM. For the same molecule, the outcome [7] was “inactive”.

In the case of `NC(N)=NS(=O)(=O)c1ccc(N)cc1`, the outcome [1] was “inactive”, the Potency [2] was “inactive” and the activity change, negative = inhibition [3, 21] was -6.04% and -19.4%. The outcome [4] was “inactive”, the Potency [5] was greater than 20.6 µM and the Potency [6] was greater than 20.6 µM. For the same molecule, the outcome [7] was “inactive”.

For `NS(=O)(=O)c1ccc(C(=O)O)cc1`, the Potency [8] was greater than 11.4 µM, the outcome [1] was “inactive” and the Potency [2] was “inactive”. The activity change, negative = inhibition ([3]; at 7.69 µM (top of the series)) was 7.39%, the activity change, negative = inhibition ([3]; at 17.2 µM (top of the series)) was 8.44% and the outcome [4] was “inactive”. The Potency [5] was > 46 µM and > 20.6 µM, the Potency [6] was greater than 9.22 µM and the outcome [7] was “inactive”.

With `COc1ccc2cc(CCC(C)=O)ccc2c1` the outcome [1] was “inactive”, the Potency [2] was 0.398 µM (active) and the activity change, negative = inhibition [3, 21] was -1.6%. For the same molecule, the outcome [4] was “inactive”, the Potency [5] was greater than 20.6 µM and the Potency [6] was greater than 20.6 µM. For the same molecule, the outcome [7] was “inactive”.

For `CCOC(=O)[C@H](CCc1ccccc1)N[C@@H](C)C(=O)N1CCC[C@H]1C(=O)O`, the outcome [1] was “inactive”, the Potency [2] was “inactive” and the activity change, negative = inhibition [3, 21] was 0.851%. For the same molecule, the outcome [4] was “inactive”, the Potency [5] was greater than 20.6 µM and the Potency [6] was greater than 20.6 µM. For the same molecule, the outcome [7] was “inactive”.

For `CC(=O)SC[C@@H](Cc1ccccc1)C(=O)NCC(=O)OCc1ccccc1`, the outcome [1] was “inactive”, the Potency [2] was 2.51 µM (active) and the activity change, negative = inhibition [3, 21] was -12%. The outcome [4] was “inactive”, the Potency [5] was greater than 20.6 µM and the Potency [6] was greater than 20.6 µM. The outcome [7] was “inactive”.

In the case of `NCc1ccc(S(N)(=O)=O)cc1`, the outcome [1] was “inactive”, the Potency [2] was “inactive” and the activity change, negative = inhibition [3, 21] was -1.12% and 9.4%. The outcome [4] was “inactive” and the outcome [7] was “inactive”.

In the case of `O=C(Cn1ccnc1[N+](=O)[O-])NCCO`, the outcome [1] was “inactive”, the Potency [2] was “inactive” and the activity change, negative = inhibition [3, 21] was -5.19%. The outcome [4] was “inactive” and the outcome [7] was “inactive”.

With `O=C(O)COC(=O)Cc1ccccc1Nc1c(Cl)cccc1Cl` the outcome [1] was “inactive”, the Potency [2] was “inactive” and the activity change, negative = inhibition [3, 21] was -7.48%. The outcome [4] was “inactive” and the outcome [7] was “inactive”.

For `Cc1cc(C)nc(NS(=O)(=O)c2ccc(N)cc2)n1`, the outcome [1] was “inactive”, the Potency [2] was “inactive” and the Potency [9] was greater than 92 µM. For the same molecule, the Potency [10] was greater than 92 µM, the Potency [11] was greater than 92 µM and the Potency [12] was greater than 92 µM. The Potency [13] was greater than 92 µM, the Potency [14] was greater than 92 µM and the activity change, negative = inhibition [3, 21] was -2.6%. The outcome [4] was “inactive”, the Potency [5] was greater than 20.6 µM and the Potency [6] was greater than 20.6 µM. For the same molecule, the outcome [7] was “inactive”, the outcome [15] was “inactive” and the outcome [16] was “inactive”. For the same molecule, the outcome [17] was “inactive”, the outcome [18] was “inactive” and the viability change, negative = cytotoxic [19] was -0.461%. For the same molecule, the outcome [20] was “inactive”.

In the case of `Cc1ncc(CO)c(CN)c1O`, the Potency [8] was greater than 11.4 µM, the outcome [1] was “inactive” and the activity change, negative = inhibition [3, 21] was -0.448% [at 7.69 µM]. For the same molecule, the outcome [4] was “inactive” and the outcome [7] was “inactive”.

In the case of `OC(CCN1CCCC1)(c1ccccc1)C1CCCCC1` (centres undefined), the outcome [1] was “inactive”, the activity change, negative = inhibition [3, 21] was -89.4% (active) and the outcome [4] was “inactive”. For the same molecule, the Potency [5] was greater than 20.6 µM.

For `O=S1(=O)OC(c2ccc(O)cc2)(c2ccc(O)cc2)c2ccccc21`, the Potency [8] was greater than 11.4 µM, the outcome [1] was “inactive” and the activity change, negative = inhibition [3, 21] was 14.9% [at 7.69 µM]. The outcome [4] was “inactive” and the outcome [7] was “inactive”.

In the case of `Nc1ccc(S(=O)(=O)c2ccc(N)cc2)cc1`, the outcome [1] was “inactive”, the Potency [9] was greater than 92 µM and the Potency [10] was greater than 92 µM. It also gave a Potency [11] greater than 92 µM, a Potency [12] greater than 92 µM and a Potency [13] greater than 92 µM. The Potency [14] was greater than 92 µM, the activity change, negative = inhibition [3, 21] was -0.066% and 13.8% and the outcome [4] was “inactive”. The outcome [7] was “inactive”, the outcome [15] was “inactive” and the outcome [17] was “inactive”. The outcome [18] was “inactive”, the viability change, negative = cytotoxic [19] was -10.9% and the outcome [20] was “inactive”.

In the case of `Cn1c([N+](=O)[O-])cnc1COC(N)=O`, the outcome [1] was “inactive”, the Potency [2] was “inactive” and the activity change, negative = inhibition [3, 21] was -6.16% and -23.1%. For the same molecule, the outcome [4] was “inactive”, the Potency [5] was greater than 20.6 µM and the Potency [6] was greater than 20.6 µM. For the same molecule, the outcome [7] was “inactive”.

Work on `CC1CC(OC(=O)c2ccccc2O)CC(C)(C)C1` (centres undefined) yielded a Potency [9] greater than 92 µM, a Potency [10] greater than 92 µM and a Potency [11] greater than 92 µM. For the same molecule, the Potency [12] was greater than 92 µM, the Potency [13] was greater than 92 µM and the Potency [14] was greater than 92 µM. The outcome [7] was “inactive”, the outcome [15] was “inactive” and the outcome [16] was “inactive”. The outcome [17] was “inactive”, the outcome [18] was “inactive” and the viability change, negative = cytotoxic [19] was -0.877%. For the same molecule, the outcome [20] was “inactive”.

`CC(=O)Nc1ccccc1` gave a Potency [9] greater than 92 µM, a Potency [10] greater than 92 µM and a Potency [11] greater than 92 µM. It also gave a Potency [12] greater than 92 µM, a Potency [13] greater than 92 µM and a Potency [14] greater than 92 µM. The outcome [7] was “inactive”, the outcome [15] was “inactive” and the outcome [16] was “inactive”. For the same molecule, the outcome [17] was “inactive”, the outcome [18] was “inactive” and the viability change, negative = cytotoxic [19] was -26.9%. For the same molecule, the outcome [20] was “inactive”.

For `CCCCC1(COC(=O)CCC(=O)O)C(=O)N(c2ccccc2)N(c2ccccc2)C1=O`, the outcome [1] was “inactive”, the activity change, negative = inhibition [3, 21] was 11.7% and the outcome [4] was “inactive”. The outcome [7] was “inactive”.

From PubChem BioAssay (NCATS)
